# Records with an inconclusive call do not appear. Where a call stands in place of a potency, no number is given. Calls of active or inactive are those of the source. The call rests on the fitted dose curve.
# Molecular target: cAMP-dependent protein kinase catalytic subunit alpha (Homo sapiens) (UniProt P17612)
# Experiment: Protein Kinase A (PKA-HiBiT) SDR gain of signal screen
# Details: PKA-HiBiT structural dynamics response (SDR), luminescence gain of signal; series mostly up to 32.9 µM
# Text: National Center for Advancing Translational Sciences (NCATS),
# National Institute of Health (NIH), Maryland
# Discovery and optimization of novel protein-binding ligands underlies many of the methods and applications of biology, drug discovery, clinical diagnostics, and environmental toxicology. Assays for detecting the interaction of, for example, a molecule with a macromolecular target also referred to here as the target of interest (TOI) is dependent on a compatible output technology. Depending on the nature and knowledge surrounding the TOI, whether a receptor, enzyme, regulatory subunit or scaffold, or a sequence-defined nucleic acid folded into a complex tertiary structure, assay strategies can vary widely.
# Here we exploit ligand-biased changes in the structural dynamics of the target protein to control reporter alpha complementation allowing a non-competitive, non-functional, non-separation measure of ligand-target interaction.
# Using a chemical library of >1,200 compounds enriched for scaffolds known to be associated with the inhibition of firefly luciferase (FLuc) activity (PubChem AIDs 2309) we first illustrate and compare the Structural Dynamics Response (SDR) assay vs. the standard functional FLuc enzyme assay (2). Secondly, we show the specificity and sensitivity of the SDR for the Abelson tyrosine kinase (ABL1) compared to the serine/threonine protein kinase A, using an enriched chemical library of 128 compounds selected, in part, for activity annotated with ABL1 kinase activity using the Pharos database (3).
# (1) A. S. Dixon et al., NanoLuc Complementation Reporter Optimized for Accurate Measurement of Protein Interactions in Cells. ACS Chem Biol 11, 400-408 (2016).
# Chemistry & Biology, 19, 1060 - 1072 (2012).
# (3) K. J. Kelleher et al., Pharos 2023: an integrated resource for the understudied human proteome. Nucleic Acids Res 51, D1405-D1416 (2023).
# PROTOCOL TABLE (as described by Inglese J, Shamu CE and Guy RK. 2007)
# SEQUENCE No. (e.g., 1, 2, 3, etc.); […] (e.g., C. elegans, Compounds, Incubation, Read, etc.); VALUE and DESCRIPTION.
# 1. Reagent. Dispense 4 uL PKA-N-HiBiT enzyme per well at a final enzyme concentration of 10 nM in buffer into columns 2-48 of four replicate Greiner 1536-well white,solid bottom high base, medium plates per assay. Dispense respective buffer without enzyme at 4 uL/well in column 1 of assay plates using BioRaptr 2.
# 2. Compounds. Library compounds added at 23 nL/well by pin transfer. DMSO neutral control and H-89 positive control added at 25 nL/well, transfer by Mosquito dispenser.
# 3. Incubation. Incubate enzyme and compounds at room temperature for 30 min, protect from light.
# 4. Reagent. (SDR assay) Add 3 uL/well of Nano-Glo HiBiT reagent (Promega) to assay plates.
# 5. Incubation. (SDR assay) Incubate enzyme solution HiBiT reagent at room temperature for 10 min, protected from light.
# 6. Detector. (SDR assay) Luminescence measured using CCD-based camera (ViewLux) with settings as follows: Exposure, 1 sec; Gain, High; Speed, Slow; Binning, 2X.
row,Compound,Potency
1,O=[N+]([O-])O[C@H]1CO[C@H]2[C@@H]1OC[C@H]2O[N+](=O)[O-],inactive
2,N#Cc1cn([C@@H]2O[C@H](CO)[C@H](O)[C@@H]2O)c2ncnc(N)c12,inactive
3,CCNC(=O)C[C@@H]1N=C(c2ccc(Cl)cc2)c2cc(OC)ccc2-n2c(C)nnc21,inactive
4,C/C(O)=C(\C#N)C(=O)Nc1cc(Br)ccc1Br,inactive
5,O=C(NCCCNc1nc(Nc2ccc(N3CCOCC3)cc2)ncc1C1CC1)C1CCC1,inactive
6,Cc1[nH]nc2ccc(-c3cncc(OC[C@@H](N)Cc4c[nH]c5ccccc45)c3)cc12,0.197 µM (active)
